Measured values: PubChem BioAssay (Tox21)
Where “and” joins values, the source holds several entries; their conditions need not be identical. Identical values can stand only once. Results filed as inconclusive are left out. The source holds several records for some structures; these can differ, active in one and inactive in another. Calls of active or inactive are those of the source. Unless noted, calls come from the whole dose curve; as a rule, active = well fitted curve in the direction sought with a large enough effect in the repeat runs; inconclusive = weak or mixed curves; inactive = no such curve, though single readings can be large; an effect the other way counts as inactive or inconclusive.

Assays:
[1] = A CellTox Green Cytotoxicity Assay to monitor cytotoxicity in HepG2 cells - 8 hour (AID 1224890); note: nearly all actives have a fitted effect of over 45% in size; note: potency is the fitted concentration of half-maximal effect
Method in brief: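 Nonlytic assay: viable cells exclude the dye, so fluorescence scales with cell death. HepG2 at 600 cells/well, compounds added after 5 h, signal read across 40 h.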

[2] = target: Estrogen receptor (Homo sapiens) (UniProt P03372); assay: qHTS assay to identify small molecule antagonists of the estrogen receptor alpha (ER-alpha) signaling pathway using the BG1 cell line in the presence of 0.1 nM 17-beta-estradiol (AID 1259244); note: nearly all actives have a fitted effect of over 50% in size; note: potency is the fitted concentration of half-maximal effect
Estrogen receptor (Homo sapiens), sequence (P03372 whole entry, looked up): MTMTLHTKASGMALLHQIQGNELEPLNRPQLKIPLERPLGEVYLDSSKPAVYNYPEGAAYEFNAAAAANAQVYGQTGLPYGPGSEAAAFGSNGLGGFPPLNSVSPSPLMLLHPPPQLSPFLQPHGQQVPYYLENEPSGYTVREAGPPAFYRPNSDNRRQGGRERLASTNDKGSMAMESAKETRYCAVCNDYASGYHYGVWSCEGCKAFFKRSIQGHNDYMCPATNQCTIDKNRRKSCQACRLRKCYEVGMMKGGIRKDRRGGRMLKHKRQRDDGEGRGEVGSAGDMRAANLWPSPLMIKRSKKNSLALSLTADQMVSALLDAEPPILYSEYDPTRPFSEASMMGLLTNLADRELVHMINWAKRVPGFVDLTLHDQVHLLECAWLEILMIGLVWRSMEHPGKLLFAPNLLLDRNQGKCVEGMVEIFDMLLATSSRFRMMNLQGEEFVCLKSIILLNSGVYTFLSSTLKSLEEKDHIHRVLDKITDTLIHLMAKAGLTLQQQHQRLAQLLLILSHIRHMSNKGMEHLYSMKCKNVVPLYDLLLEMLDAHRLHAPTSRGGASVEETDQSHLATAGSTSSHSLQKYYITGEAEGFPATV
Method in brief: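 VM7Luc4E2; 4xERE-luciferase; 0.1 nM E2 final; 22 h co-incubation, 37C; ONE-Glo luminescence after 30 min at room temperature.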

[3] = qHTS assay to identify small molecule HDAC inhibitors - cell viability counter screen (AID 1259365); note: series mostly up to about 92 µM; nearly all actives have a fitted effect of over 50% in size
Method in brief: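 Measured quantity is CellTiter-Glo luminescence from wild-type HCT-116 cells after compound incubation of 2hr at 37C, 5% CO2; reagent developed 30min at room temperature.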

[4] = qHTS assay to identify small molecule agonists of the sonic hedgehog signaling (Shh) pathway - cell viability counter screen (AID 1259366); note: nearly all actives have a fitted effect of over 50% in size; note: potency is the fitted concentration of half-maximal effect
Method in brief: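 In quantitative high-throughput format, 3T3 Gli1-Luc cells were exposed to compounds for 24hr and multiplexed for viability using CellTiter-Fluor, incubated 1hr at 37C before the fluorescence read.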

[5] = qHTS assay to identify small molecule antagonists of the sonic hedgehog signaling (Shh) pathway - cell viability counter screen (AID 1259367); note: nearly all actives have a fitted effect of over 55% in size; note: potency is the fitted concentration of half-maximal effect
Method in brief: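 Cells: 3T3 Gli1-Luc, 2,000/well, 4 hr pre-incubation. Compounds in DMSO, then conditioned medium. Incubation 24 hr, 37C, 5% CO2. CellTiter-Fluor at 23 hr, 1 hr, fluorescence.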

[6] = qHTS assay to identify small molecule agonists of the sonic hedgehog signaling (Shh) pathway (AID 1259368; calls by dose curve;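 note: NIH/3T3-derived 3T3Gli1-Luc cells carrying a stable Gli1-driven firefly luciferase reporter; series mostly up to about 92 µM; nearly all actives have a fitted effect of over 15% in size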)
Method in brief: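 Mouse fibroblast (NIH/3T3) reporter cells with stably integrated Gli1-Luc were treated 24 hr with compound; firefly luciferase luminescence served as the read-out.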

[7] = qHTS assay to identify small molecule antagonists of the sonic hedgehog signaling (Shh) pathway (AID 1259369; calls by dose curve; note: nearly all actives have a fitted effect of over 45% in size; note: potency is the fitted concentration of half-maximal effect)
Method in brief: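 Conditioned medium drives Shh signalling in 3T3Gli1-Luc cells; compounds in DMSO co-applied, 24hr at 37 C, then luciferase luminescence.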

[8] = target: Estrogen receptor beta (Homo sapiens) (UniProt Q92731); assay: qHTS assay to identify small molecule agonists of the estrogen receptor beta (ER-beta) signaling pathway (AID 1259377; active = well fitted activation curve with a large enough effect in the signal ratio in the repeat runs, not every such curve was filed as active; the % refers to the signal ratio; note: potency is the fitted concentration of half-maximal effect)
Estrogen receptor beta (Homo sapiens), sequence (Q92731 whole entry, looked up): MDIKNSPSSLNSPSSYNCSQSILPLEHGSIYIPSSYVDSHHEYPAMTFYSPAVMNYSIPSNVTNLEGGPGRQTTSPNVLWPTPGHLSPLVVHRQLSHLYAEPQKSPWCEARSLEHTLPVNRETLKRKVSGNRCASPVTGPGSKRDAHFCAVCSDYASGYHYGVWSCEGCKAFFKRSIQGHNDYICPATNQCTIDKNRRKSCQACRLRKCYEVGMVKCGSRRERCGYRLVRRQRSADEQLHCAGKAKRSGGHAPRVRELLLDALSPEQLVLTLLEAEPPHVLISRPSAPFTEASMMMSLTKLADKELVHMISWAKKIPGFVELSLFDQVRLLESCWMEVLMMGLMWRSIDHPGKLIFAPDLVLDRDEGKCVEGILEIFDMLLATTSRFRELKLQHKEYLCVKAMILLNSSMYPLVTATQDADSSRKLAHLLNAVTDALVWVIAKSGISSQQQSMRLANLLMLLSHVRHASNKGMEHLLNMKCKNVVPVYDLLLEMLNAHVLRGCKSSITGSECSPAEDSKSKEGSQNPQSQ
Method in brief: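 Reporter cells (HEK293T, ER-beta-UAS-bla) receive compounds or DMSO after a 6 hr pre-incubation. They then incubate 16 hr at 37C/5% CO2, and fluorescence from LiveBLAzer B/G substrate is measured after 2 hours at room temperature.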

[9] = target: Estrogen receptor beta (Homo sapiens) (UniProt Q92731); assay: qHTS assay to identify small molecule antagonists of the estrogen receptor beta (ER-beta) signaling pathway (AID 1259378; active = well fitted inhibition curve with a large enough effect in the signal ratio in the repeat runs, not every such curve was filed as active; the % refers to the signal ratio)
Method in brief: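 Antagonist mode: compounds added to beta-lactamase reporter HEK293T ER-beta-UAS cells stimulated with E2 (1nM final), 16 hr at 37C. LiveBLAzer B/G FRET substrate, 2 hours room temperature, fluorescence read-out.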

[10] = qHTS assay to identify small molecule agonists of the androgen receptor (AR) signaling pathway in the presence of an antagonist - cell viability counter screen (AID 1259379); note: nearly all actives have a fitted effect of over 25% in size; note: potency is the fitted concentration of half-maximal effect
Method in brief: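 A CellTiter-Fluor read-out measured viability of MDA-kb2 reporter cells (MMTV promoter with AR and GR response elements). Treatment: nilutamide 3.0uM final with compounds at 15 concentrations, 16 hr, 37C, 0% CO2.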

[11] = qHTS assay to identify small molecule agonists of the estrogen receptor beta (ER-beta) signaling pathway - cell viability counter screen (AID 1259380); note: nearly all actives have a fitted effect of over 30% in size; note: potency is the fitted concentration of half-maximal effect
Method in brief: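 Cells used were ER-beta-UAS-bla HEK293T in medium with 2% charcoal-stripped FBS. They were treated for 16 hr at 37C. Viability came from CellTiter-Glo luminescence.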

[12] = qHTS assay to identify small molecule antagonists of the estrogen receptor beta (ER-beta) signaling pathway - cell viability counter screen (AID 1259382); note: nearly all actives have a fitted effect of over 55% in size; note: potency is the fitted concentration of half-maximal effect
Method in brief: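 Agonist-stimulated (1nM E2) ER-beta-UAS-bla HEK293T cells are incubated with library compounds for 16 hr at 37C. Cell viability is then assessed in the reporter-assay wells by adding CellTiter-Glo and reading luminescence after 30 min.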

[13] = target: Estrogen receptor (Homo sapiens) (UniProt P03372); assay: qHTS assay to identify small molecule agonists of the estrogen receptor alpha (ER-alpha) signaling pathway in the presence of an antagonist (AID 1259383; calls by dose curve; note: top concentration of the series differs between compounds; nearly all actives have a fitted effect of over 15% in size)
Method in brief: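 Using VM7Luc4E2 cells seeded 24hr before treatment, antagonist ICI-182,780 (10.0nM final) was added, followed by compounds at 15 concentrations. Plates incubated 22hr; ONE-Glo luminescence quantified reporter activity.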

[14] = qHTS assay to identify small molecule agonists or antagonists of the thyroid stimulating hormone receptor (TSHR) signaling pathway - wild type cell line counter screen (AID 1259384; calls by dose curve)
Method in brief: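 Counter screen in untransfected Hek293: compounds (15-point titration, triplicate) plus phosphodiesterase inhibitor Ro20-1724 added after 18 h plating; 30 min RT. Intracellular cAMP via competitive d2/cryptate immunoassay, 1 h incubation.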

[15] = qHTS assay to identify small molecule antagonists of the androgen receptor (AR) signaling pathway using the MDA cell line in the presence of 0.5 nM R1881 - cell viability counter screen (AID 1259242); note: nearly all actives have a fitted effect of over 45% in size; note: potency is the fitted concentration of half-maximal effect
Method in brief: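 R1881 at 0.5 nM final stimulated MDA-kb2 cells during 16 hr compound treatment at 37C. Cytotoxicity read: CellTiter-Fluor fluorescence after 30 min.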

[16] = qHTS assay to identify small molecule HDAC inhibitors (AID 1259364); note: potency is the fitted concentration of half-maximal effect;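 note: wild-type HCT-116 cells with endogenous class I/II HDAC activity; nearly all actives have a fitted effect of over 45% in size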
Method in brief: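 Relative class I and II HDAC activity is taken from the luminogenic signal in HCT-116 cells, with compound exposure 2 hr and reagent development 30 min at room temperature.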

[17] = qHTS assay to identify small molecule antagonists of the estrogen receptor alpha (ER-alpha) signaling pathway using the BG1 cell line in the presence of 0.1 nM 17-beta-estradiol - cell viability counter screen (AID 1259241); note: nearly all actives have a fitted effect of over 40% in size; note: potency is the fitted concentration of half-maximal effect
Method in brief: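 In this screen, hormone-deprived VM7Luc4E2 cells were seeded at 4,000 per well, dosed with compound and 0.1 nM estradiol final, and incubated 22 hr at 37C and 5% CO2; fluorogenic live-cell protease signal reported viability.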

[18] = qHTS assay to identify small molecule phospholipidosis (PLD) inducers (AID 1259344; active = well fitted curve in the direction sought with a large enough effect; an effect the other way counts as inactive or inconclusive)
Method in brief: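 Phospholipidosis is scored by imaging LipidTOX-stained pits in HepG2 cells exposed to compound for 24 h at 37 C; pit counts and integrated intensities per well and per cell serve as outputs.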

Measured: Potency

COC(=O)c1ccc(C(=O)OC)cc1
6.19 µM (active) and inactive: [2] | [11]
2.2 µM (active) and inactive: [5]
inactive: [1] | [3] | [6] | [8] | [9] | [10] | [13] | [14]
982 nM (active) and inactive: [7]
6.95 µM (active) and inactive: [4]
19.6 µM (active) and inactive: [12]

O=C(c1cc(O)c(O)c(O)c1)c1ccc(O)c(O)c1O
active: [4] 54.3 µM and 54.5 µM | [5] 54.5 µM | [10] 27.3 µM
34.4 µM (active) and inactive: [7]
inactive: [1] | [15] | [2] | [16] | [3] | [6] | [8] | [9] | [11] | [12] | [13]

CCCCNC(N)=O
inactive: [1] | [17] | [16] | [3] | [4] | [5] | [6] | [8] | [9] | [10] | [11] | [12]

CN(C)c1cccc(O)c1
inactive and 54.9 µM (active): [1]
inactive: [17] | [16] | [3] | [4] | [5] | [6] | [7] | [8] | [9] | [10] | [11] | [12] | [14]

CCCCOCCO
inactive: [1] | [17] | [2] | [16] | [3] | [4] | [5] | [6] | [7] | [10] | [11] | [12] | [13] | [14]

Cc1ccc(N)c(S(=O)(=O)O)c1
inactive: [1] | [17] | [16] | [3] | [4] | [5] | [6] | [8] | [9] | [10] | [11] | [12] | [14]

CS(=O)(=O)Nc1ccc([N+](=O)[O-])cc1Oc1ccccc1
inactive: [1] | [15] | [18] | [16] | [3] | [6] | [7] | [8] | [11] | [12] | [14]
active: [10] 26.6 µM

CC(C)(N=C=O)c1cccc(C(C)(C)N=C=O)c1
68 µM (active) and inactive: [11]
inactive: [1] | [17] | [16] | [3] | [4] | [5] | [6] | [10] | [12] | [14]

O=C(O)c1ccc([N+](=O)[O-])cc1
inactive: [1] | [17] | [16] | [3] | [4] | [5] | [6] | [7] | [8] | [9] | [10] | [11] | [12]

C=C1C2CCC(C2)C1(C)C (stereo unspecified)
inactive: [1] | [17] | [2] | [16] | [3] | [4] | [5] | [6] | [7] | [8] | [9] | [10] | [11] | [12] | [13] | [14]

Cc1cc(O)c2c(c1)C(=O)c1cc(O)cc(O)c1C2=O
inactive and 48.6 µM (active): [15]
inactive and 54.5 µM (active): [5]
inactive: [1] | [2] | [3] | [4] | [6] | [11] | [12] | [14]
active: [16] 5.32 µM and 1.93 µM | [8] 4.86 µM | [10] 26.7 µM and 30.6 µM

O=C(Cl)c1c(Cl)c(Cl)c(C(=O)Cl)c(Cl)c1Cl
inactive: [1] | [17] | [2] | [16] | [3] | [4] | [5] | [6] | [7] | [8] | [9] | [10] | [11] | [12] | [13]

CN(C)c1ccc(C(=N)c2ccc(N(C)C)cc2)cc1
inactive: [1] | [16] | [3] | [6] | [8] | [9] | [12] | [13] | [14]
active: [17] 18.6 µM | [2] 17 µM and 23.4 µM | [4] 48 µM | [5] 48 µM and 23.4 µM | [10] 30.3 µM and 26.3 µM
